AMA1 RON2 block = disrupts binding of P. falciparum AMA1 to RON2 | AlphaScreen AMA1-biotinylated RON2 peptide binding | Potency, µM (highest dose often 58.2 µM), inactives show at the top dose activity change, negative = inhibition, most hits filed as inhibitors | 360,000 compounds, 0.2% hits;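 also: potency is read from the fitted curve at half-maximal effect; 0% = vehicle wells and -100% = peptide control; nearly all actives have a fitted effect of over 45% in size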
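AMA1 (3D7) with his tag at 25 nM final met compounds first, then biotinylated RON2 peptide at 25 nM; detection used donor plus acceptor beads, 10 µg/mL apiece, read by AlphaScreen after 30 min at room temperature.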
CHX counter = counter-screen for Shiga toxin inhibitors: cycloheximide protein synthesis inhibition | cell reporter, cycloheximide protein synthesis inhibition counterscreen | max response, % | 300,000 compounds, 12% hits; in the data active = max response mostly above about 13%, no sharp cut-off; inactive = mostly below about 14%; also: read at 38.3 µM for the half of the compounds with a filed dose; 0% is about no effect
Pf growth 96h = inhibits malaria parasite growth, 96 h; P. falciparum luciferase reporter growth, 96 h; Potency, µM (doses to about 28.7 µM), for inactives: top-dose activity change, negative = inhibition, usual class: inhibitors; 320,000 compounds, 6.9% hits; AID 504834; also: potency is read from the fitted curve at half-maximal effect; % is scaled to controls: 0 for no effect and ±100 for the full control effect
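Luminescence readout: decreased luciferase signal marks inhibited growth of reporter-expressing P. falciparum in infected red cells (2% hematocrit, 0.05% parasitemia final), exposed to compound two generations (96 h, 37 C, 5% CO2).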
Shiga toxin inh = blocks Shiga toxin action in Vero cells; inhibition, % at 38.7 µM; 290,000 compounds, 9.2% hits; Vero cells, Shiga toxin protein synthesis inhibition reporter; in the data active = inhibition mostly above about 28%, no sharp cut-off; inactive = mostly below about 43%; also: 0% is about no effect
Pf growth 48h = inhibits P. falciparum growth in the first generation, 48 h; P. falciparum luciferase growth in erythrocytes, 48 h; 310,000 compounds, 5.9% hits; Potency, µM (titrated, usually from 28.7 µM), for inactives: top-dose activity change, negative = inhibition, most hits filed as inhibitors; also: potency is read from the fitted curve at half-maximal effect; % is scaled to controls: 0 for no effect and ±100 for the full control effect
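Cell-based growth assay: transgenic P. falciparum expressing firefly luciferase, cultured in red cells within RPMI 1640 containing 0.5% w/v Albumax, 24 mM bicarbonate and gentamycin. A drop in luciferase activity indicates inhibition.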
SARS PLpro yeast-1 = SARS-CoV PLP inhibition in yeast; Potency, µM (doses to about 32.9 µM), for the others: top-dose activity, positive = growth rescue, hits mostly activators; 330,000 compounds, 0.19% hits; S. cerevisiae expressing SARS-CoV PLpro, growth rescue; calls by dose curve; also: potency is read from the fitted curve at half-maximal effect; 0% is about no effect; nearly all actives have a fitted effect of over 55% in size
SARS PLpro yeast-2 = Validates SARS-CoV PLpro inhibitor hits in yeast; shares compounds with SARS PLpro yeast-1; yeast expressing SARS-CoV PLpro, growth phenotype rescue; calls only; 1,000 compounds, 19% hits; AID 652038; call rule not given here
CLK4 cf ADPGlo = confirmation of inhibitors of human CDC-like kinase 4. 65 compounds, 80% hits. Potency, µM (series often up to 80 µM), for the others: at the highest dose activity, negative = inhibition, usual class: inhibitors. AID 1969. recombinant Clk4, RS peptide, ADP-Glo luminescence. shares compounds with Pf growth 48h
Target sequence (Q9HAZ1 whole entry, looked up): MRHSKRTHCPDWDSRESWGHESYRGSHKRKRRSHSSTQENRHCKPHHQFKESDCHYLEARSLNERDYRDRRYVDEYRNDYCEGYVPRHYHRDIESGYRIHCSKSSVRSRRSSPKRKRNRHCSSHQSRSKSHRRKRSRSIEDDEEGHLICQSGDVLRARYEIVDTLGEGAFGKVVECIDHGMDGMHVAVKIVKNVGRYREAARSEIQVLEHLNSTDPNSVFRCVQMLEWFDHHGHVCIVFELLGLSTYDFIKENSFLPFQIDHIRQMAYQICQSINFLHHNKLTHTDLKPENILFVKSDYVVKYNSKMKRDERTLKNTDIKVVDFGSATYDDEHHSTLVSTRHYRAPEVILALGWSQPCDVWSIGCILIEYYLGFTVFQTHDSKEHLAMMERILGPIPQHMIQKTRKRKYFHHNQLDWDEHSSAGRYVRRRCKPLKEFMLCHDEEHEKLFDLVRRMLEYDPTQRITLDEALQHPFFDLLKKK
CLK4 ADP FP = confirmation of human CDC-like kinase 4 (CLK4) inhibitors | shares compounds with Pf growth 48h | recombinant Clk4, ADP Transcreener FP, RS peptide | Potency, µM (top dose mostly 80 µM), for the others: at the top dose activity, negative = inhibition, hits mostly inhibitors | 65 compounds, 70% hits | AID 1983
* marks the source's active call; other numbers are inactive results; i = inactive; ? = inconclusive; . = no result given; + = active, no number; ! = not active in a repeat; [ ] = another dose, or the depositor's remark. In the library only some 19% were active in any assay of this set; here they are far more common. Unless noted, calls follow the shape of the dose curve; as a rule, active = well fitted curve in the direction sought with a large enough effect; inconclusive = small, poorly fitted or top-dose-only effect, or another doubt; inactive = no such curve, though single readings can be large; an effect the other way counts as inactive or inconclusive.

SMILES | AMA1 RON2 block | CHX counter | Pf growth 96h | Shiga toxin inh | Pf growth 48h | SARS PLpro yeast-1 | CLK4 cf ADPGlo | CLK4 ADP FP | others
CCOC(=O)CSc1nc2ccccc2c(=O)n1C | 8% | -4 | -20% | -8 | ? | ? | . | . | SARS PLpro yeast-2=i
COc1ccc(S(=O)(=O)N2CCC(C)CC2)cc1OC | 2% | 1 | -24% | . | -16% | -3% | . | .
C[C@@H]1C(=O)OC2C[C@@]34[C@H]5C[C@@H](C(C)(C)C)[C@@]36C(O)C(=O)O[C@H]6O[C@@]4(C(=O)O5)[C@]21O (stereo partly drawn) | . | 4 | . | 7 | . | . | . | .
C=C1CC2C=C(NC(C)=O)CC(C1)C2 (stereo not drawn) | -4% | -5 | 8% | -3 | 25% | ? | . | . | SARS PLpro yeast-2=i
CCCn1c2ccc(/C(C)=N\O)cc2c2cc(/C(C)=N/O)ccc21 | 8% | -2 | 3% | 8 | ? | -1% | . | .
Cc1cccc(CNc2ncnc3ccc(-c4ccc5c(c4)OCO5)cc23)c1 | . | . | 3.3µM* | . | 5.9µM* | -7% | 0.11µM* | 0.1µM*
Cc1cccc(-c2ccc3ncnc(NCc4cc(C)cs4)c3c2)c1 | . | . | 9.3µM* | . | 12µM* | 0% | 14µM* | ?
O=C(Nc1ccn(Cc2ccccc2F)n1)c1ccc(COc2ccccc2Cl)cc1 | 1% | 3 | . | -5 | ? | -6% | . | .
COc1ccc(NC(=O)Nc2cc(NC(=O)Nc3ccc(OC)cc3)c(C)nc2C)cc1 | 6% | -2 | 37% | 9 | 3% | 10% | . | .
CN(Cc1ccco1)c1ncnc2ccc(-c3ccc4c(c3)OCO4)cc12 | . | . | ? | . | ? | 4% | 0.063µM* | 0.05µM*
CCOc1ccc(NC(=O)CN(C)C(=O)c2c(C)nn(-c3ccc(F)cc3)c2Cl)cc1OCC | -1% | . | -1% | . | ? | ? | . | . | SARS PLpro yeast-2=i
CN(Cc1ccco1)c1ncnc2ccc(-c3cccc(Cl)c3)cc12 | . | . | 9.3µM* | . | 6.6µM* | -12% | 1.4µM* | 1.6µM*
Cc1csc(CNc2ncnc3ccc(-c4ccc5c(ccn5C)c4)cc23)c1 | . | . | 5.9µM* | . | 3.7µM* | -13% | 14µM* | 40µM*
COc1ccccc1C(=O)NCCC(=O)NCc1ccncc1 | 26% | . | -17% | . | -16% | 5% | . | .
CCC(=O)Nc1nc(NCc2ccccc2OC)n(-c2ccccc2)n1 | -3% | 1 | 26% | -7 | 20% | -1% | . | .
c1csc(CNc2ncnc3ccc(-c4ccoc4)cc23)c1 | . | . | ? | . | ? | 2% | 0.22µM* | 0.25µM*
Nc1nc(SCC(=O)OCc2ccccc2)[nH]c(=O)c1NC(=O)c1ccco1 | 12% | -2 | 1% | -2 | 10% | ? | . | . | SARS PLpro yeast-2=i
CCNc1nc(NC(C)C)nc(OCC)n1 | 4% | -1 | ? | -16 | . | 1% | . | .
CCC(c1nnnn1-c1ccc2c(c1)OCCO2)N1CCN(C)CC1 (stereo not drawn) | 2% | . | . | . | . | . | . | .
Cc1cccc(CNc2ncnc3ccc(-c4ccccc4Cl)cc23)c1 | . | . | 1.5µM* | . | 5.2µM* | -17% | 7.9µM* | ?
Fc1cccc(CNc2ncnc3ccc(-c4cccnc4)cc23)c1 | . | . | 15µM* | . | ? | -3% | 2.8µM* | 6.3µM*
COc1cccc(-c2ccc3ncnc(NCc4cccnc4)c3c2)c1 | . | . | ? | . | ? | 6% | 2.5µM* | 4.5µM*
Cc1cccc(-c2ccc3ncnc(N(C)Cc4ccco4)c3c2)c1 | . | . | ? | . | 12µM* | -4% | 2.5µM* | 3.2µM*
CCN(CC)C(=O)[C@H]1CC(CC(=O)NCCCOC)C(=O)N2CCc3c([nH]c4ccccc34)[C@]12C (stereo partly drawn) | 13% | . | . | . | . | 0% | . | .
Cn1c(=O)[nH]c(=O)c2c1[nH]c(=S)n2Cc1ccc(Cl)cc1 | 34% | 0 | ? | -2 | . | 1% | . | .
SMILES | AMA1 RON2 block | CHX counter | Pf growth 96h | Shiga toxin inh | Pf growth 48h | SARS PLpro yeast-1 | CLK4 cf ADPGlo | CLK4 ADP FP | others
c1cncc(CNc2ncnc3ccc(-c4ccco4)cc23)c1 | . | . | ? | . | ? | 1% | 2.8µM* | 8.9µM*
CCN(CC)S(=O)(=O)c1ccc(N/N=C/c2ccc(O)cc2O)nc1 | 5% | -1 | 3.7µM* | 2 | 2.3µM* | 5µM* | . | . | SARS PLpro yeast-2=i
CCOC(=O)c1ccc(NC(=O)NC2=NCCS2)cc1 | -6% | . | . | . | . | . | . | .
O=C(Cn1nnc(-c2ccccc2NC(=O)c2ccccc2)n1)Nc1ccc2c(c1)OCCO2 | -1% | -1 | ? | 6 | ? | 0% | . | .
Cc1csc(CNc2ncnc3ccc(-c4ccco4)cc23)c1 | . | . | 7% | . | ? | -5% | -2% | -9%
CC(C)COc1ccc(-c2nn(-c3ccccc3)cc2C(=O)Nc2nccs2)cc1 | 43% | 0 | ? | 10 | . | ? | . | . | SARS PLpro yeast-2=+
COc1ccc(CN(C)C(=O)[C@H](Cc2ccccc2)NC(=O)c2ccco2)c(OC)c1 | -13% | . | ? | . | ? | 2% | . | .
c1cncc(Nc2nc(-c3cccnc3)cs2)c1 | -6% | 12 | . | 21 | 0% | 19% | . | .
Cc1cccc(CNc2ncnc3ccc(-c4cccc(Cl)c4)cc23)c1 | . | . | 4.1µM* | . | 6.6µM* | 0% | 13µM* | ?
O=C(CN1CCCCCCC1)N/N=C/c1ccccc1F | 30% | 20 | ? | -27 | -10% | -4% | . | .
Cc1cccc(-c2ccc3ncnc(NCc4cccc(F)c4)c3c2)c1 | . | . | 1.3µM* | . | 0.042µM* | -14% | 4µM* | 7.9µM*
O=C(c1ccccc1)N1CCN(C(=O)N2CCOCC2)CC1 | -4% | -4 | . | -19 | . | ? | . | . | SARS PLpro yeast-2=i
Cc1ccnc(SCC(=O)n2c3c(c4ccccc42)CC(C)CC3)n1 (stereo not drawn) | -11% | -1 | 50% | 16 | 31% | 1% | . | .
Cc1csc(CNc2ncnc3ccc(-c4cccc(Cl)c4)cc23)c1 | . | . | 2.3µM* | . | 7.4µM* | -23% | 13µM* | ?
CC(=C/c1ccccc1)/C=N/n1c(-c2ccncc2)n[nH]c1=S | -12% | -2 | ? | -12 | -15% | 0% | . | .
Cc1ccc2nc(SCC(=O)N3CCC(Cc4ccccc4)CC3)nc(=O)n2c1 | 6% | . | ? | . | ? | 5% | . | .
Fc1cccc(CNc2ncnc3ccc(-c4ccccc4Cl)cc23)c1 | . | . | 2.1µM* | . | 5.9µM* | 0% | 7.9µM* | 10µM*
c1csc(CNc2ncnc3ccc(-c4ccc5c(c4)OCO5)cc23)c1 | . | . | ? | . | ? | 1% | 0.071µM* | 0.045µM*
CN(Cc1ccco1)c1ncnc2ccc(-c3ccc4c(ccn4C)c3)cc12 | . | . | 9.3µM* | . | 10µM* | -22% | 14µM* | ?
COc1cccc(C(=O)CSc2nnc(-c3cc(OC)c(OC)c(OC)c3)o2)c1 | -1% | 1 | 27% | 8 | . | ? | . | . | SARS PLpro yeast-2=?
